From the OligoGym collection

molecular target: KIAA1217; test: pooled miR-30 sensor sort-seq; sequence = guide strand; details: shRNA
Note: reference of the scale not given here.

| Sequence | sensor-assay potency score (higher = more potent) |
| --- | --- |
| TTTCCCATTATAGTGATCCAGA | -1.06 |
| TAGTGATCCAGATTTTGCCTTT | -0.121 |
| TTTTTGTCTCTCTTGCTCCACT | -0.52 |

molecular target: KIAA1279; test: as above; details: shRNA

| Sequence | sensor-assay potency score (higher = more potent) |
| --- | --- |
| TTCAATATTGCACATTTCCTTT | -0.873 |
| TTAATAGGAAACAAGCATCTAA | 0.679 |
| TAGTACTTCAGTGCTGACTTAT | -0.671 |
| TATACTGATTATATAGTGCTTC | 0.382 |
| TTCTTTGATGATAAAGCTCTGG | -0.681 |
| TAGGTTATGAGTATAAACCTTT | -0.128 |
| TTTTTGATCTCTCTTGTTCAGT | -0.606 |
| TAGCTTATTGATGTAAAACTGT | -0.47 |
| TAAAGCTCTAAGTTCAGACTGT | 0.562 |
| TTGAGCTAGGTAATATAGGTTA | -0.261 |
| TAGCTCAACTTCTATTTCCTGG | 0.213 |

molecular target: KIAA2018; test: as above; details: shRNA

| Sequence | sensor-assay potency score (higher = more potent) |
| --- | --- |
| TAGATTATAAGTACTAGCTAGT | 0.0786 |
| TTGCTGGTCACATCTTCTCTTG | -1.17 |
| TTTCTGTACAGAAACATTGGGG | -0.202 |
| TATCTGATGAATCTTGCTCAAC | -1.15 |
| TTGACTAATTCGAAAAGCCTGG | -0.327 |
| TTTGTGTTGAGTTAGACGCTGA | 0.486 |
| TTTCTGCATCTGAACTTCCTGT | -0.663 |
| TTGAGCTGGAACATGCTGCTGC | 0.733 |
| TTGTTGTAGATGACAAACCAGG | -1.34 |
| TCTGCTTCCAACATCCTGCTGT | 0.86 |
| TAGATTTCGATACAGACTCAGG | -1.04 |
| TAAACTTCCACTGTTTACCTTC | 0.292 |

molecular target: KIF21A; test: as above; details: shRNA

| Sequence | sensor-assay potency score (higher = more potent) |
| --- | --- |
| TTCAACTGAGCAATCTCTCTGT | 0.68 |
| TTGAGCTGCTTGAAGTCTCTGC | 0.624 |
| TTGCAGAACAAGCATCTCCAAG | -1.19 |
| TTCTAGTTCATCAATCAGCTTT | -0.0186 |
| TTTTATATAACTATGAATCATA | -0.753 |
| TTGAATGTAGATCTGCTCTTGC | 0.95 |
| TTGATTTGCTGACTAGCTCTGT | 0.32 |
| TTGCTGACTAGCTCTGTCCTGA | 0.278 |
| TTTCATTTCCATCACATCCTGC | 0.0152 |
| TATACATTGAATGTAGATCTGC | -0.0184 |
| TAGTAGTCTTGTTAGCTTGGAA | -0.0525 |
| TTGTTTGAGTCGACCTTCCAGT | -0.666 |
